# Experimental data reported in the supplement of paper PMC9694430.
# Columns and labels:
# Assay in all cases: thermal shift delta Tm vs DMSO control; higher = stronger stabilization (binding)
# Settings in all cases: 12.5 µM; protein concentration 2 µM
# LOC_OS04G57630-cb004 = system: LOC_OS04G57630-cb004
# How it was run: (§1)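 Rice kinase domain constructs, made in E. coli and purified, were placed in 96-well plates at 2 μM in 19.5 μl of 100 mM potassium phosphate pH 7.5, 150 mM NaCl, 10% glycerol and 5 × SYPRO Orange, with compound in DMSO. A temperature ramp from 25°C to 95°C at 0.05°C/s was used for differential scanning fluorimetry. The melting temperature shift is a triplicate mean compared with DMSO-only protein, derived from Boltzmann fits.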
# LOC_OS05G07850-cb002 = system: LOC_OS05G07850-cb002
# How it was run: as §1
# LOC_OS05G16824-cb004 = system: LOC_OS05G16824-cb004
# How it was run: as §1
# LOC_OS05G28520-cb001 = system: LOC_OS05G28520-cb001
# How it was run: as §1
# LOC_OS05G30820-cb001 = system: LOC_OS05G30820-cb001
# How it was run: as §1
# LOC_OS05G43570-cb004 = system: LOC_OS05G43570-cb004
# How it was run: as §1
# LOC_OS06G16330-cb003 = system: LOC_OS06G16330-cb003
# How it was run: as §1
# LOC_OS06G22820-cb001 = system: T1, LOC_OS06G22820-cb001
# T1 sequence (whole entry): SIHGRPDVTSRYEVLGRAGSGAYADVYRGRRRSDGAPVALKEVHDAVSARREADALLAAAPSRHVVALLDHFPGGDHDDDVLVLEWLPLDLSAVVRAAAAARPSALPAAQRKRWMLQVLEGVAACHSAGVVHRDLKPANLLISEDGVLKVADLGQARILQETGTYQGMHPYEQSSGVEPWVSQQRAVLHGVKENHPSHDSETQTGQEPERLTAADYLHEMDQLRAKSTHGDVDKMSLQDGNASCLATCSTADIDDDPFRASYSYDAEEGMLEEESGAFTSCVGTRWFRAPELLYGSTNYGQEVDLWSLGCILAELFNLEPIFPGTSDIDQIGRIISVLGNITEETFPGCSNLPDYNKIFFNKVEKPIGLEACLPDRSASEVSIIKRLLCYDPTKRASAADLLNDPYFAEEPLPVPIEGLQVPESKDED
# How it was run: as §1
# LOC_OS07G06570-cb004 = system: LOC_OS07G06570-cb004
# How it was run: as §1
# LOC_OS07G07230-cb001 = system: LOC_OS07G07230-cb001
# How it was run: as §1
# 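Further: purified Escherichia coli-expressed rice kinase domain construct.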
# Sequence of LOC_OS06G16330-cb003 (as listed by the source): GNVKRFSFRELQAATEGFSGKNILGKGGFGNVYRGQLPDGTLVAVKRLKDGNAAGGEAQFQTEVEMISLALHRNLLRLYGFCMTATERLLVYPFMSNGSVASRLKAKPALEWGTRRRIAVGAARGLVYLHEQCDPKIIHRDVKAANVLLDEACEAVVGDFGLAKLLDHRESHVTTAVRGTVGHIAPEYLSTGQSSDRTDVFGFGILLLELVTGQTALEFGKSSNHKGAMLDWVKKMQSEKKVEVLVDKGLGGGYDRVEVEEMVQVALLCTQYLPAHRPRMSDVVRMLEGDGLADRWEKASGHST
SMILES,thermal shift delta Tm (LOC_OS04G57630-cb004) [°C],thermal shift delta Tm (LOC_OS05G07850-cb002) [°C],thermal shift delta Tm (LOC_OS05G16824-cb004) [°C],thermal shift delta Tm (LOC_OS05G28520-cb001) [°C],thermal shift delta Tm (LOC_OS05G30820-cb001) [°C],thermal shift delta Tm (LOC_OS05G43570-cb004) [°C],thermal shift delta Tm (LOC_OS06G16330-cb003) [°C],thermal shift delta Tm (LOC_OS06G22820-cb001) [°C],thermal shift delta Tm (LOC_OS07G06570-cb004) [°C],thermal shift delta Tm (LOC_OS07G07230-cb001) [°C]
COc1cc(OC)c(/C=C/S(=O)(=O)Cc2ccc(OC)c(NCC(=O)O)c2)c(OC)c1,0.06,0.2,-0.41,0.21,0.62,0.71,-0.1,0.75,0.87,0.29
CCN(CC)CCNC(=O)c1c(C)[nH]c(/C=C2\C(=O)Nc3ccc(-c4csc(-c5ccccc5)n4)cc32)c1C [Amcasertib (BBI503)],2.36,10.8,12.7,2.76,0.34,0,6.16,0.72,1.73,0.75
C=CC(=O)Nc1ccc(CN2C(=O)N(c3cc(OC)cc(OC)c3)Cc3cnc(Nc4ccc(N5CCN(C)CC5)cc4)nc32)cc1,7.31,0.75,1.16,1.83,0.78,0.66,2.37,0.84,2.63,1.29
OC1CCC(Oc2cccc3cnc(Nc4ccc5nc[nH]c5c4)nc23)CC1 (stereo not given),4.38,13.5,18.9,0.67,2.88,1.07,12.4,0.29,1.85,0.34
C=CC(=O)Nc1cccc(Oc2nc(Nc3ccc(N4CCN(C)CC4)cc3)nc3ccsc23)c1,1.01,8.37,2.38,2.64,1.14,1.26,3.14,0.83,2.96,1.41
Nc1nc(N)c(N=O)c(OCC2CCCCC2)n1,0.27,8.06,1.8,0.61,0.8,0.23,2.17,0.95,1.43,-0.02
COC(=O)c1ccc2c(c1)NC(=O)/C2=C(\Nc1ccc(N(C)C(=O)CN2CCN(C)CC2)cc1)c1ccccc1 [Nintedanib (BIBF 1120)],1.08,1.57,9.2,0.54,0.35,0.43,0.71,0.4,0.96,0.42
Cc1cc(Nc2cc(Cl)nc(Oc3ccc([N+](=O)[O-])cc3)n2)n[nH]1 [Autophinib],-0.11,0.97,-0.37,0.34,0.1,0.13,0.35,0.51,1.89,0.73
"O=c1cc(-c2ccccc2)oc2c(O)c(O)ccc12 [7,8-Dihydroxyflavone]",-0.51,1.25,-6.61,2.12,1.22,1.47,1.88,1.1,3.28,0.94
CCn1c(=O)c(-c2ccc(Cl)cc2Cl)cc2cnc(Nc3ccc(N4CCNCC4)c(F)c3)nc21,4.17,10.6,6,2.8,0.68,0.35,6.75,0.87,1.3,4.1
"C=CC(=O)Nc1cccc(Nc2nc(Nc3ccc(N4CCN(C(C)=O)CC4)cc3OC)ncc2C(F)(F)F)c1 [Rociletinib (CO-1686, AVL-301)]",0.55,10.2,4.44,0.98,0.73,0.4,4.77,0.68,1.54,1.09
O=C1NC(=O)/C(=C/c2cccc(C(F)(F)F)c2)S1,0.39,1.33,-0.21,0.59,0.46,0.27,0.26,0.44,0.68,0.58
CN(C)C/C=C/C(=O)Nc1ccc(C(=O)Nc2cccc(Nc3ncc(Cl)c(-c4c[nH]c5ccccc45)n3)c2)cc1,2.1,11.2,11.9,4.57,5.85,1.59,11.2,0.86,1.53,0.68
CCOc1cc2ncc(C#N)c(Nc3ccc(F)c(Cl)c3)c2cc1NC(=O)/C=C/CN(C)C [Pelitinib (EKB-569)],0.32,2.2,-1.87,-0.33,0.56,0.2,2.16,0.39,0.65,0.56
CCN(CC)CCNC(=O)c1c(C)[nH]c(/C=C2\C(=O)Nc3ccc(F)cc32)c1C [Sunitinib Malate],4.24,8.46,13.1,1.41,0.86,0.2,7.74,0.19,0.48,0.56
COc1ccc(S(=O)(=O)N(C(C)=O)c2ccccc2/C=C/c2cc[n+]([O-])cc2)cc1,0.43,0.92,-6.15,0.67,0.66,0.45,0.41,0.58,1.06,0.31
N#CCNC(=O)c1ccc(-c2ccnc(Nc3ccc(N4CCOCC4)cc3)n2)cc1 [Momelotinib (CYT387)],3.11,11.6,3.39,0.59,0.75,0.76,7.69,0.49,0.77,0.53
COc1ccc(-c2cc3nccn3c(Nc3ncccc3C(N)=O)n2)cc1OC,1.09,10.1,-0.07,0.66,0.59,0.69,4.18,0.82,0.73,0.38
CCS(=O)(=O)N1CCN(c2ccc(Nc3ncc(C(N)=O)c(NC4CC4)n3)cc2)CC1,1.82,9.2,11.7,0.7,3.56,2.04,5.15,0.57,1.36,1.17
COc1cc2/c(=N/c3ccc(Br)cc3F)nc[nH]c2cc1OCC1CCN(C)CC1 [Vandetanib (ZD6474)],2.9,9.77,2.5,0.62,0.52,-0.25,9.59,1.8,4.17,0.94
COc1cc2ncnc(Oc3ccc(CC(=O)Nc4cnn(C(C)C)c4)cc3)c2cc1OC,1.78,8.95,0.86,0.43,0.37,-0.02,0.82,0.41,1.54,0.45
CN(C)CCCn1cc(C2=C(c3c[nH]c4ccccc34)C(=O)NC2=O)c2ccccc21,0.12,3.88,1.25,0.24,0.37,0.07,0.14,0.44,0.94,0.81
